The source of these data is PubChem BioAssay (NCATS).

Each structure is given as a SMILES string. Records with an inconclusive call do not appear. A number with no mark means an inactive call. Calls of active or inactive are those of the source. Unless noted, the call rests on the fitted dose curve.
On the % scale 0 is the no-effect control and ±100 the full control effect; potency means the concentration at half of the fitted maximal effect.

Sequence of Nucleoprotein (Lymphocytic choriomeningitis virus (strain Armstrong)) (P09992 whole entry, looked up): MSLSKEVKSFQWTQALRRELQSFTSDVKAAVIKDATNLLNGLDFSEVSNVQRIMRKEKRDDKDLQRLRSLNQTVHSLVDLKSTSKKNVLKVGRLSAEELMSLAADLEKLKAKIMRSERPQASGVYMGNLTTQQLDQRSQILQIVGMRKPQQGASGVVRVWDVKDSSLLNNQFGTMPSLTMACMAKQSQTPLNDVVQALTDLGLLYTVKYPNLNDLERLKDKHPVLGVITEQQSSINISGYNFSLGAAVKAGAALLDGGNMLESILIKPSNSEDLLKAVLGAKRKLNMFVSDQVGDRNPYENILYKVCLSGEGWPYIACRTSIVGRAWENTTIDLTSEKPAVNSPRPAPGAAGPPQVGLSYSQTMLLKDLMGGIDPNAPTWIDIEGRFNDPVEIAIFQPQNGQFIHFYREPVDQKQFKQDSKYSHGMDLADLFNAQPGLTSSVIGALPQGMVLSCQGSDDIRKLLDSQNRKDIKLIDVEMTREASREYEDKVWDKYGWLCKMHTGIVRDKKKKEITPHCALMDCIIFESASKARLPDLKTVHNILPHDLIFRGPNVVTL

Test system in the first test: not listed separately
Briefly: qHTS for Inhibitors of the Functional Ribonucleoprotein Complex (vRNP) of Lymphocytic Choriomeningitis Arenaviruses (LCMV): Viability assay - alamar blue signal for LCMV Primary Screen (AID 1347085; calls by dose curve; tested in HEK293 reporter line; further: nearly all actives have a fitted effect of over 80% in size). The conditions noted are these: alamar blue viability counter-screen, LCMV vRNP screen cells; series mostly up to 57.5 µM; activity change, negative = lower viability: at the top concentration. (qHTS replaces the single test concentration by a dilution series.)
Consider `ClC1=C(Cl)[C@]2(Cl)[C@@H]3[C@@H](Cl)[C@H]4O[C@H]4[C@@H]3C1(Cl)C2(Cl)Cl`, for which the “activity change, negative = lower viability” value is -12.1%.
For `COC(=O)Cc1ccccc1`, the “activity change, negative = lower viability” value is 3.55% [at 115 µM].
In the case of `COc1c2c(c3c(c1OC)c(=O)c1ccccc1n3C)OCO2`, the “activity change, negative = lower viability” value was 12.6%.
The same measure, in the same setting: the same measure for `CCCCCCOC(=O)CCC`: 11.2% [at 115 µM].
In the case of `C/C=C(\C)C(=O)OC(C)(C)[C@H]1Cc2cc3ccc(=O)oc3cc2O1`, the “activity change, negative = lower viability” value was 6.9%.
Same read-out and setting: the same measure for `COc1cc2cc(Oc3ccc4ccc(=O)oc4c3)c(=O)oc2cc1OC1OC(COC(=O)CC(C)(O)CC(=O)O)C(O)C(O)C1O` (stereo not given): 7.75%; for `COC(=O)/C=C/c1ccccc1`: 0.486% [at 115 µM].
`CCOC(=O)CC(C)C`: the “activity change, negative = lower viability” value is 8.77% [at 115 µM].
Consider `C=C(C)[C@@H]1CC[C@@H](C)C[C@@H]1O`, for which the “activity change, negative = lower viability” value is 6.18% [at 115 µM].
For `CCCCC/C=C\C[C@@H]1O[C@H]1C(O)/C=C\C/C=C\CCCC(=O)O` (stereo not given in full), the activity change, negative = lower viability is 11% [at 0.757 µM].
As to `C#CCCC/C(=C\C(=O)N(C)[C@H](C(=O)N(C)[C@H](C(=O)N(C)[C@H](C(=O)N(C)[C@H](C(N)=O)C(C)C)C(C)C)C(C)C)C(C)C)OC`, the “activity change, negative = lower viability” value was 12.8%.
Same read-out and setting: the figure for `Cn1c2c(c(=O)c3ccccc31)CCC(C)(C)O2` is 2.42%; for `COc1cc(CCc2ccccc2)c(C(=O)O)c(O)c1C/C=C(/C)CCC=C(C)C` it is 17.2%.
On the same count and under the same terms, the same measure for `COc1ccc2cc1Oc1ccc(cc1)CC1c3cc(c(OC)cc3CCN1C)Oc1c(OC)c(OC)c(OC)c3c1C(C2)N(C)CC3` (stereo not given): 4.59% [at 24.7 µM].
The same measure, in the same setting: the figure for `O=c1[nH]c(=O)c2ncn(C3OC(CO)C(O)C3O)c2[nH]1` (stereo not given) is 9.85%; for `Cc1c[nH]c(C=C2C(=O)Nc3ccccc32)c1CCC(=O)O` it is -3.02%.
On to `O=C1Nc2ccc(Cl)cc2C(C#CC2CC2)(C(F)(F)F)O1` (stereo not given), for which the “activity change, negative = lower viability” value is -24.1%.
Same read-out and setting: the same measure for `OCCN1C[C@H](O)[C@@H](O)[C@H](O)[C@@H]1CO`: 1.63%.
With `OC[C@H]1O[C@@H](Oc2ccc(O)cc2)[C@H](O)[C@@H](O)[C@H]1O`, the “activity change, negative = lower viability” value was -25.2%.
On the same count and under the same terms, the same measure for `O=C(OCC#CCSc1nnc(-c2cccc3ccccc23)o1)c1cc2ccccc2s1`: -4.55%.
Turning to `CC(C)(O)c1cc2nc(-c3cnc(N)nc3)nc(N3CCOCC3)c2s1`, the Potency was 769 nM (active).
As for `O=C(/C=C/c1ccccc1)NCCc1cnc[nH]1`, the “activity change, negative = lower viability” value is -0.414%.
For `COc1cc2c(c(OC)c1OC)-c1c(cc(OC)c(OC)c1OC)C[C@](C)(O)[C@@H](C)C2`, the “activity change, negative = lower viability” value is -0.0307%.
Same read-out and setting: the figure for `COC(=O)C1=CO[C@@H](C)[C@@H]2CN3CC[C@]4(C(=O)Nc5c4ccc(OC)c5OC)[C@H]3C[C@H]12` is -9.33%; for `C/C=C\C/C=C/CCCCCCCCOC(C)=O` it is 8.67% [at 115 µM].

A further test addresses Nucleoprotein (Lymphocytic choriomeningitis virus (strain Armstrong)) (UniProt P09992). As to the kind of experiment: qHTS for Inhibitors of the Functional Ribonucleoprotein Complex (vRNP) of Lymphocytic Choriomeningitis Arenaviruses (LCMV): LCMV Primary Screen - GLuc reporter signal (AID 1347086). Further: nearly all actives have a fitted effect of over 70% in size. The conditions noted are these: LCMV minigenome vRNP cell assay, Gaussia luciferase reporter; series mostly up to 57.5 µM; activity change, negative = inhibition: at the top concentration.
Regarding `O=C1N[C@@H](Cc2cnc[nH]2)C(=O)N2CCC[C@@H]12`, the “activity change, negative = inhibition” value is 10.2%.
As for `C=C1[C@H]2C[C@H]3[C@H]4N5C[C@]6(C)CCC[C@]47[C@H]([C@H]2O)[C@]3(C[C@]5(O)[C@H]67)[C@@H]1O`, the “activity change, negative = inhibition” value was -12.7%.
The same measure, in the same setting: the figure for `CNC[C@@H](O)[C@@H](O)[C@H](O)[C@H](O)CO` is 51.7%; for `O=C1C[C@@H](c2ccc(O)c(O)c2)Oc2c1ccc(O[C@@H]1O[C@H](CO)[C@@H](O)[C@H](O)[C@H]1O)c2O` it is 9.95%.
As for `CC(C)c1cc(C(=O)N2Cc3ccc(CN4CCN(C)CC4)cc3C2)c(O)cc1O`, the Potency is 485 nM (active).
Take `NC(=O)Nc1ccc(Cl)c(Cl)c1`: the “activity change, negative = inhibition” value was 32.7% [at 115 µM].
Same read-out and setting: the same measure for `CC(C)(O)c1ccc2c(c1)CCC1C(C)(C(=O)O)CCCC21C` (stereo not given): -0.305%; for `O=C1N[C@@H](Cc2c[nH]c3ccccc23)C(=O)N[C@H]1Cc1ccccc1`: 5.66%; for `C/C=C(\C)C(=O)O[C@@H]([C@H](O)c1cc2ccc(=O)oc2cc1OC)C(C)(C)O`: -0.373%.
Same read-out and setting: the figure for `Cc1c(O[C@@H]2O[C@H](CO)[C@@H](O)[C@H](O)[C@H]2O)c(CO)c(O[C@@H]2O[C@H](CO)[C@@H](O)[C@H](O)[C@H]2O)c2c1O[C@@H](c1ccccc1)C[C@@H]2O` is 16%; for `CC12CCC(C1)C(C)(C)C2=O` (stereo not given) it is 4.07%.
Still for that read-out and setting: the figure for `c1ccc2nc(-c3ccc4c(c3)OCO4)ccc2c1` is -12.8%; for `C[C@]12CCC3C(C[C@@H](O)[C@H]4C[C@@H](O)CC[C@]34C)C1CC[C@@H]2O` (stereo not given in full) it is 0.0476%.
For the compound `C=C(C)C1CCC(C)(O)CC1` (stereo not given), the “activity change, negative = inhibition” value was 8.81% [at 115 µM].
As for `N#CC(=C(O)c1ccc(Cl)cc1Cl)c1nc2cc(Cl)ccc2c(=O)[nH]1`, the “activity change, negative = inhibition” value was 15.1%.
Regarding `ClC1=C(Cl)[C@]2(Cl)[C@@H]3[C@@H](Cl)[C@H]4O[C@H]4[C@@H]3C1(Cl)C2(Cl)Cl`, the “activity change, negative = inhibition” value was 6.49%.
Same read-out and setting: the figure for `COC(=O)Cc1ccccc1` is 7.62% [at 115 µM].
`COc1c2c(c3c(c1OC)c(=O)c1ccccc1n3C)OCO2`: the “activity change, negative = inhibition” value was 0.76%.
As to `CCCCCCOC(=O)CCC`, the “activity change, negative = inhibition” value was 16.2% [at 115 µM].
Same read-out and setting: the same measure for `C/C=C(\C)C(=O)OC(C)(C)[C@H]1Cc2cc3ccc(=O)oc3cc2O1`: -12.1%; for `COc1cc2cc(Oc3ccc4ccc(=O)oc4c3)c(=O)oc2cc1OC1OC(COC(=O)CC(C)(O)CC(=O)O)C(O)C(O)C1O` (stereo not given): 23%; for `COC(=O)/C=C/c1ccccc1`: 1.47% [at 115 µM].
Still for that read-out and setting: the same measure for `CCOC(=O)CC(C)C`: 18.9% [at 115 µM].
Same read-out and setting: the same measure for `C=C(C)[C@@H]1CC[C@@H](C)C[C@@H]1O`: 29% [at 115 µM]; for `CCCCC/C=C\C[C@@H]1O[C@H]1C(O)/C=C\C/C=C\CCCC(=O)O` (stereo not given in full): 17.5% [at 0.757 µM]; for `C#CCCC/C(=C\C(=O)N(C)[C@H](C(=O)N(C)[C@H](C(=O)N(C)[C@H](C(=O)N(C)[C@H](C(N)=O)C(C)C)C(C)C)C(C)C)C(C)C)OC`: 1.53%.
For `Cn1c2c(c(=O)c3ccccc31)CCC(C)(C)O2`, the “activity change, negative = inhibition” value was 3.42%.
For the compound `COc1cc(CCc2ccccc2)c(C(=O)O)c(O)c1C/C=C(/C)CCC=C(C)C`, the “activity change, negative = inhibition” value was 12.3%.
With `COc1ccc2cc1Oc1ccc(cc1)CC1c3cc(c(OC)cc3CCN1C)Oc1c(OC)c(OC)c(OC)c3c1C(C2)N(C)CC3` (stereo not given), the “activity change, negative = inhibition” value was 7.27% [at 24.7 µM].
For `O=c1[nH]c(=O)c2ncn(C3OC(CO)C(O)C3O)c2[nH]1` (stereo not given), the “activity change, negative = inhibition” value was 22.7%.
The same measure, in the same setting: the same measure for `Cc1c[nH]c(C=C2C(=O)Nc3ccccc32)c1CCC(=O)O`: 9.09%; for `O=C1Nc2ccc(Cl)cc2C(C#CC2CC2)(C(F)(F)F)O1` (stereo not given): -0.763%.
Regarding `OCCN1C[C@H](O)[C@@H](O)[C@H](O)[C@@H]1CO`, the “activity change, negative = inhibition” value was 4.21%.
On the same count and under the same terms, the figure for `OC[C@H]1O[C@@H](Oc2ccc(O)cc2)[C@H](O)[C@@H](O)[C@H]1O` is 30.2%.
In the case of `O=C(OCC#CCSc1nnc(-c2cccc3ccccc23)o1)c1cc2ccccc2s1`, the “activity change, negative = inhibition” value was 0.909%.
Regarding `CC(C)(O)c1cc2nc(-c3cnc(N)nc3)nc(N3CCOCC3)c2s1`, the Potency is 611 nM (active).
Consider `O=C(/C=C/c1ccccc1)NCCc1cnc[nH]1`, for which the “activity change, negative = inhibition” value was 12.4%.
The same measure, in the same setting: the figure for `COc1cc2c(c(OC)c1OC)-c1c(cc(OC)c(OC)c1OC)C[C@](C)(O)[C@@H](C)C2` is 12.6%.
Still for that read-out and setting: the same measure for `COC(=O)C1=CO[C@@H](C)[C@@H]2CN3CC[C@]4(C(=O)Nc5c4ccc(OC)c5OC)[C@H]3C[C@H]12`: 7%; for `C/C=C\C/C=C/CCCCCCCCOC(C)=O`: -9.28% [at 115 µM].
